Measurements taken from PubChem BioAssay (NCATS).
Inconclusive results are not listed. Activity calls are given as the source filed them. Unless noted, the call rests on the fitted dose curve; in most records, active means well fitted curve in either direction with a large enough effect (not every such curve was filed as active); inconclusive means small, poorly fitted or top-dose-only effect, or another doubt; inactive means flat fitted curve, though single readings scatter.

Tests used:
[1] = target: Lysosomal acid glucosylceramidase (Homo sapiens) (UniProt P04062); test: Glucocerebrosidase-p2 (AID 348; in the data active means potency below about 10 µM; further: potency means the concentration at half of the fitted maximal effect); conditions: purified GBA, blue fluorogenic substrate, 40 min
How it was run: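 Normal human glucocerebrosidase (0.2 nM) with blue fluorogenic substrate (80 uM final) in citrate/phosphate pH 5.9 with 10mM sodium taurocholate, 0.01% tween-20; 40 min RT, NaOH/glycine stop; fluorescence Ex 365/Em 440; AC50 from a titration from 0.6 nM upwards.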

[2] = AP1 Signaling Pathway (AID 357); conditions: ME-180 AP-1-bla reporter, EGF-induced, beta-lactamase ratio, 5 h; at 7.69 µM (top of the series) unless noted;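 further: ME-180 reporter cells stimulated with EGF at its EC50 level; on the % scale 0 is the no-effect control and ±100 the full control effect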
How it was run: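 First, ME-180 AP-1-bla cells were cultured overnight at 37 °C in low-serum Opti-MEM. Next, titrated compounds with EC50 EGF were incubated 5 hours. Finally, CCF4 was added for 2.5 hours and the 460/530 nm ratio recorded.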

[3] = target: Cytochrome P450 1A2 (Homo sapiens) (UniProt P05177); test: p450-cyp1a2 (AID 410; calls by dose curve; further: potency means the concentration at half of the fitted maximal effect;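 on activity change, negative = inhibition: -100% = full effect of reference inhibitor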); conditions: recombinant CYP1A2, luciferin-ME demethylation, luminescence; series mostly up to 11.4 µM
How it was run: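 Luminescent demethylation readout: Luciferin-ME (100uM, equal to Km) turned over by 20nM CYP1A2 for 60 min at room temperature after NADPH regeneration addition, following 10 min compound preincubation. Normalization used 57 uM furafylline as full inhibition.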

[4] = NFAT Signaling Pathway (AID 444); conditions: Jurkat NFAT-bla M1, carbachol, beta-lactamase ratio, 5 h; at 7.69 µM (top of the series) unless noted;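 further: carbachol stimulus at about its EC50 of 1 µM final; on the % scale 0 is the no-effect control and ±100 the full control effect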
How it was run: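 Read-out: CCF4 FRET ratio (460 nm/530 nm) after 1 h RT dye loading, used for %activity and AC50 from titration series. Cells: Jurkat NFAT-β-lactamase/M1 line, treated with compound plus 1 uM carbachol for 5 h, 37 °C.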

[5] = Stat Signaling Pathway (AID 446); conditions: ME-180 SIE beta-lactamase reporter, IL-6 stimulated, 5 h; at 7.69 µM (top of the series) unless noted;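 further: ME-180 cervical cancer cells given 40 pM IL-6 alongside compound; SIE-controlled beta-lactamase reporter measured as 460/530 nm FRET emission ratio; on the % scale 0 is the no-effect control and ±100 the full control effect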
How it was run: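 Overnight-plated ME-180 cells bearing a STAT Inducible Element beta-lactamase reporter; 5 h co-exposure to compound and 40 pM IL-6; values normalized to 300 pM IL-6 and 125 nM JAK inhibitor controls.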

[6] = target: Glucocorticoid receptor (Homo sapiens) (UniProt P04150); test: GR-GFP Redistribution (AID 450;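 active means compounds whose dose series gives a full or clear partial fitted curve of increased nuclear translocation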; further: potency means the concentration at half of the fitted maximal effect); conditions: U2OS GR-GFP nuclear translocation, laser cytometry, 2 h
[7] = target: Glucocorticoid receptor (Homo sapiens) (UniProt P04150); test: GR-EFC Redistribution (AID 451; calls by dose curve; further: potency means the concentration at half of the fitted maximal effect); conditions: CHO-K1 GR-EFC translocation, beta-gal luminescence, 2 h
How it was run: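 Translocation of GR-ED fusion to nuclear EA restores b-gal, read by luminescence after 1 h room-temperature detection. Engineered CHO-K1 biosensor cells, 1,000/well, exposed 2 h at 37 C to titrations up to 46 uM final.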

[8] = target: Mitogen-activated protein kinase 10 (Mus musculus) (UniProt Q61831); test: JNK3 AlphaScreen Assay (AID 530); conditions: JNK3 lysate, c-Jun phosphorylation; series mostly up to 11.4 µM;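 further: kinase came from lysate of stimulated human HepG2 cells; signal reports phosphorylation of biotinylated GST-cJun 1-79 at Ser73 with 10 µM ATP; on the % scale 0 is the no-effect control and ±100 the full control effect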
How it was run: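 qHTS titrations with 15 min compound pre-incubation before adding ATP (10 uM final). Read-out: AlphaScreen of Ser73-phosphorylated biotin-GST-cJun using HepG2 lysate JNK3 activated by IL-1β and TNFα.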

[9] = target: 3',5'-cyclic-AMP phosphodiesterase 4B (Homo sapiens) (UniProt Q07343); test: qHTS Assay for Inhibitors of PDE-IV (AID 607; active means well fitted activation curve with a large enough effect in the main read-out, with a control signal flat, not every such curve was filed as active; further: % of control where 0% means no effect); conditions: HEK293 ACTOne CNG channel cells, membrane potential fluorescence; series mostly up to 22.9 µM
How it was run: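 Live HEK293 cells with a modified cyclic nucleotide-gated (CNG) channel report intracellular cAMP via membrane-potential dye fluorescence (ex 535/em 590 nm). Endogenous PDE-IV was targeted. Compounds were tested at up to 22.9 uM final; RO 20-1724 100 uM served as control.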

[10] = target: Cytochrome P450 2C9 (Homo sapiens) (UniProt P11712); test: qHTS Assay for Inhibitors and Substrates of Cytochrome P450 2C9 (AID 883; active means well fitted curve in the direction sought with a large enough effect; an effect the other way counts as inactive or inconclusive; further: nearly all actives have a fitted effect of over 60% in size; further: potency means the concentration at half of the fitted maximal effect); conditions: recombinant CYP2C9, luciferin-H luminescence, 60 min; series mostly up to 11.4 µM
How it was run: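 Luminescent read-out of deoxyluciferin hydroxylation, normalized to 57uM sulphaphenazole (AC100). Reaction: 10nM enzyme, 100uM Luciferin-H (equal to KM), 25mM KPO4, 10 min compound preincubation, then 60 min with NADPH regeneration, both at 37C.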

[11] = target: Cytochrome P450 2C19 (Homo sapiens) (UniProt P33261); test: qHTS Assay for Inhibitors and Substrates of Cytochrome P450 2C19 (AID 899; active means well fitted curve in the direction sought with a large enough effect; an effect the other way counts as inactive or inconclusive; further: nearly all actives have a fitted effect of over 60% in size; further: potency means the concentration at half of the fitted maximal effect); conditions: recombinant CYP2C19, luciferin-H EGE luminescence; series mostly up to 11.4 µM
How it was run: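 Luminescence readout of luciferin formed from 10uM Luciferin-H EGE (KM level) by 5 nM CYP2C19 in 50mM KPO4. 60 min NADPH-driven reaction at 37C after 10 min compound preincubation; data scaled to 57uM ketoconazole inhibition.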

[12] = target: Cytochrome P450 3A4 (Homo sapiens) (UniProt P08684); test: qHTS Assay for Inhibitors and Substrates of Cytochrome P450 3A4 (AID 884; active means well fitted curve in the direction sought with a large enough effect; an effect the other way counts as inactive or inconclusive; further: nearly all actives have a fitted effect of over 50% in size; further: potency means the concentration at half of the fitted maximal effect); conditions: recombinant CYP3A4, Luciferin-PPXE luminescence; series mostly up to 57.1 µM
How it was run: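 Luminescent readout of luciferin produced by CYP3A4 (20 nM) dealkylation of Luciferin-PPXE, 25 uM (its KM). NADPH-driven reaction ran 60 min at RT after 10 min compound preincubation; data scaled to 57 uM ketoconazole as 100% inhibition.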

[13] = target: Cytochrome P450 2D6 (Homo sapiens) (UniProt P10635); test: qHTS Assay for Inhibitors and Substrates of Cytochrome P450 2D6 (AID 891; active means well fitted curve in the direction sought with a large enough effect; an effect the other way counts as inactive or inconclusive; further: nearly all actives have a fitted effect of over 60% in size; further: potency means the concentration at half of the fitted maximal effect); conditions: recombinant CYP2D6, luciferin-ME EGE luminescence; series mostly up to 11.4 µM
How it was run: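 Luminescent read-out of luciferin formed by 5 nM human CYP2D6 demethylating 30 uM Luciferin-ME EGE (Km level) over 60 min at room temperature after NADPH regeneration addition. Data normalized to full inhibition by 1.43 uM quinidine.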

[14] = target: Cytochrome P450 3A4 (Homo sapiens) (UniProt P08684); test: qHTS Assay for Activators of Cytochrome P450 3A4 (AID 885; active means well fitted curve in the direction sought with a large enough effect; an effect the other way counts as inactive or inconclusive; further: nearly all actives have a fitted effect of over 65% in size); conditions: recombinant CYP3A4, Luciferin-PPXE luminescence, 60 min; series mostly up to 11.4 µM
How it was run: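 Using 20nM recombinant human CYP3A4 in potassium phosphate (200mM), substrate Luciferin-PPXE at 25uM, luminescent luciferin detection followed a 60-min RT NADPH reaction; data scaled to 57 uM ketoconazole.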

[15] = qHTS Assay for Identification of Small Molecule Agonists for Hypoxia Response Element Signaling Pathway (AID 914; active means well fitted activation curve with a large enough effect in the signal ratio, with a control signal flat, not every such curve was filed as active; the % refers to the signal ratio; further: % of control where 0% means no effect); conditions: ME-180 (cervical carcinoma) HRE-bla reporter, beta-lactamase ratio, CoCl2, 17 h; activation: stronger effect = higher value
How it was run: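 Positive modulation of EC50 CoCl2-induced hypoxia response element signaling is measured in ME-180 cells with a beta-lactamase reporter. Compounds are titrated, incubation runs 17 hours, and %Activity derives from the blue/green ratio.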

Chain of Glucocorticoid receptor (Homo sapiens) (P04150 whole entry, looked up, the tested form may be a part): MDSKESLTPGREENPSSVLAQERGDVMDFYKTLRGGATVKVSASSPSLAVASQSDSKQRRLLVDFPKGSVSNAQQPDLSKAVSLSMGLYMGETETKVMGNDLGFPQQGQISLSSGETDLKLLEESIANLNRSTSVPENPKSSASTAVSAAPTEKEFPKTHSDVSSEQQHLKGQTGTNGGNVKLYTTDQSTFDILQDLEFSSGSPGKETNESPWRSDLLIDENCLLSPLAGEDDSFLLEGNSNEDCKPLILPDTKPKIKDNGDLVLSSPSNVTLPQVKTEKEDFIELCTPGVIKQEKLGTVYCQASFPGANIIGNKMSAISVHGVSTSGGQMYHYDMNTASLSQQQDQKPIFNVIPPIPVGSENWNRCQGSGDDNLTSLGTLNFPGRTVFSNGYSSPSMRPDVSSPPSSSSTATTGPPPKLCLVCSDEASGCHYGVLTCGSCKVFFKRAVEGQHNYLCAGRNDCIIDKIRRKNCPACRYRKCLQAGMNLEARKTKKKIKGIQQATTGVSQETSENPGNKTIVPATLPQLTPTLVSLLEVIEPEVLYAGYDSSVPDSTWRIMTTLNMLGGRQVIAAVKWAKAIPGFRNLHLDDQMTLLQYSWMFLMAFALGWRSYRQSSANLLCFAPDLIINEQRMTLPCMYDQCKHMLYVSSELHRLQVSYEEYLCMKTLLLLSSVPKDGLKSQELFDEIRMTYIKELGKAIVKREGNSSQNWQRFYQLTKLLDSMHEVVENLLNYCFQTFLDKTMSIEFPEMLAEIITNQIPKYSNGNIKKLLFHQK
Chain of Cytochrome P450 2C19 (Homo sapiens) (P33261 whole entry, looked up): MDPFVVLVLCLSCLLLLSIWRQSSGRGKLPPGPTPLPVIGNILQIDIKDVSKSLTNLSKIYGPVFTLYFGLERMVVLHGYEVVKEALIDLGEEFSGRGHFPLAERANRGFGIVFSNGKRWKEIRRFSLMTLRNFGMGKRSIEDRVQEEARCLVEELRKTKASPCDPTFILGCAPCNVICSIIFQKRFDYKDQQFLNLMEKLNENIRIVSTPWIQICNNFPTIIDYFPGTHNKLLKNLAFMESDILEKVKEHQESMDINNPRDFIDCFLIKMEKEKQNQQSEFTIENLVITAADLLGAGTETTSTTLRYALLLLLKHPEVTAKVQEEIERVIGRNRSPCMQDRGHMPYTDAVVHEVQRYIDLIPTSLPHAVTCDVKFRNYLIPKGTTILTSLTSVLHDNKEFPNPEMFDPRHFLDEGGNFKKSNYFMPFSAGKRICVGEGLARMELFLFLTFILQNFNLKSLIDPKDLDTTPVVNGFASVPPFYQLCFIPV
Chain of Lysosomal acid glucosylceramidase (Homo sapiens) (P04062 whole entry, looked up): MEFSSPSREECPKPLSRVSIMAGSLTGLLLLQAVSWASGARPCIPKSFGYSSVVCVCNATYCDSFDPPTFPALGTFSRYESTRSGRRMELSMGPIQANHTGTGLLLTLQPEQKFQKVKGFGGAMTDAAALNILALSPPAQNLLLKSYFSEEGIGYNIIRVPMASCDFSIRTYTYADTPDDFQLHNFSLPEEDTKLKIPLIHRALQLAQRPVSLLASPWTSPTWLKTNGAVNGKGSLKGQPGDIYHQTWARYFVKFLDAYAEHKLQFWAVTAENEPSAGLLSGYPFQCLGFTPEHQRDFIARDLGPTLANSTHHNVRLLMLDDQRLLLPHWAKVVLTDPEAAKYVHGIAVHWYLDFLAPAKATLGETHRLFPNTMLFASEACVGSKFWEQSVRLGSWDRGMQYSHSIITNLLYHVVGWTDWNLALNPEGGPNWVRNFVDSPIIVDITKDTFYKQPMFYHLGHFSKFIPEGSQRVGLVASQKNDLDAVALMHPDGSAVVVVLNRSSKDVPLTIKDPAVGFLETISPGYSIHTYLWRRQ
Chain of Cytochrome P450 3A4 (Homo sapiens) (P08684 whole entry, looked up): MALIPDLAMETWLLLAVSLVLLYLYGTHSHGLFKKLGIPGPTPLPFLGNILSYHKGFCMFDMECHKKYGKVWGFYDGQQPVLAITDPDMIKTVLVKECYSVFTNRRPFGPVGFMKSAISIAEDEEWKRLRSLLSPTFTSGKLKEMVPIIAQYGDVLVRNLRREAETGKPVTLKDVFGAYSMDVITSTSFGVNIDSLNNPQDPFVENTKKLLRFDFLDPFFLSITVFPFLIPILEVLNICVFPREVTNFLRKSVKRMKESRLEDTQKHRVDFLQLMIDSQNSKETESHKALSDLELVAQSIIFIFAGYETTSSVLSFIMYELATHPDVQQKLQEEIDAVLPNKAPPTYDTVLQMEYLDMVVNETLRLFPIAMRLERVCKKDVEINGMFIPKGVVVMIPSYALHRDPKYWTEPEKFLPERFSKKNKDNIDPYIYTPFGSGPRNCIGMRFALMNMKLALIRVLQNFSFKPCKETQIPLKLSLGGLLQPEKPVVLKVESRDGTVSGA
Chain of Cytochrome P450 2C9 (Homo sapiens) (P11712 whole entry, looked up): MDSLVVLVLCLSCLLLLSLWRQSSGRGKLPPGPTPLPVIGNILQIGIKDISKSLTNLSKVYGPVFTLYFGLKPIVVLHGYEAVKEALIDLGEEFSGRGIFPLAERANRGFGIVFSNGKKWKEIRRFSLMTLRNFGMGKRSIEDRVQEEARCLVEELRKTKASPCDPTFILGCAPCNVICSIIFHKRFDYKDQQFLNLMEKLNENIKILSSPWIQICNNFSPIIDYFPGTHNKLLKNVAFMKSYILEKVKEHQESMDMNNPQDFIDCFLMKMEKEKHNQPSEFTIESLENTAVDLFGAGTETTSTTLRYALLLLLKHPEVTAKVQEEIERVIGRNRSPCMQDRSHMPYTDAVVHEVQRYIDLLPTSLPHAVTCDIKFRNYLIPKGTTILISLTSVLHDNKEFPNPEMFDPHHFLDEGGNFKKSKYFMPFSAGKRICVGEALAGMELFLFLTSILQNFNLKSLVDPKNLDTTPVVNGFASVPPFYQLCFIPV
Chain of 3',5'-cyclic-AMP phosphodiesterase 4B (Homo sapiens) (Q07343 whole entry, looked up): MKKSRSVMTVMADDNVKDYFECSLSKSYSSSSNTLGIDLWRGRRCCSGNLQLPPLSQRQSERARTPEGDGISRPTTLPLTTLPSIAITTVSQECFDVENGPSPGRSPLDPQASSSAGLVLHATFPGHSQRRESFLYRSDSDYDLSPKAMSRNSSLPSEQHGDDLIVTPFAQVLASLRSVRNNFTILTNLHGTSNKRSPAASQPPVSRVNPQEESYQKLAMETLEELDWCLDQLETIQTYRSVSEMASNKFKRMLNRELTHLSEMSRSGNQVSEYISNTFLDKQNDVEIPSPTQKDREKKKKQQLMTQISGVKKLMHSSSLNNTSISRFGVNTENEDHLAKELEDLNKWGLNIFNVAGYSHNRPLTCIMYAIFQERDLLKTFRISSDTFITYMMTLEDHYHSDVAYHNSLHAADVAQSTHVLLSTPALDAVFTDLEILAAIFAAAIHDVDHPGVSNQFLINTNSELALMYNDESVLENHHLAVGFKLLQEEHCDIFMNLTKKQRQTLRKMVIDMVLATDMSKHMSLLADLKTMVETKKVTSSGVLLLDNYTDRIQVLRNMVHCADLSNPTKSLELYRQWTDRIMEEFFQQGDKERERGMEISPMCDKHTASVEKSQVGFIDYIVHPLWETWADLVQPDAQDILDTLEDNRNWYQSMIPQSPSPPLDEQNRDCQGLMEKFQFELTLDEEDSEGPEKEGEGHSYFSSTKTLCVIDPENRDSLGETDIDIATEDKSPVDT
Chain of Cytochrome P450 1A2 (Homo sapiens) (P05177 whole entry, looked up): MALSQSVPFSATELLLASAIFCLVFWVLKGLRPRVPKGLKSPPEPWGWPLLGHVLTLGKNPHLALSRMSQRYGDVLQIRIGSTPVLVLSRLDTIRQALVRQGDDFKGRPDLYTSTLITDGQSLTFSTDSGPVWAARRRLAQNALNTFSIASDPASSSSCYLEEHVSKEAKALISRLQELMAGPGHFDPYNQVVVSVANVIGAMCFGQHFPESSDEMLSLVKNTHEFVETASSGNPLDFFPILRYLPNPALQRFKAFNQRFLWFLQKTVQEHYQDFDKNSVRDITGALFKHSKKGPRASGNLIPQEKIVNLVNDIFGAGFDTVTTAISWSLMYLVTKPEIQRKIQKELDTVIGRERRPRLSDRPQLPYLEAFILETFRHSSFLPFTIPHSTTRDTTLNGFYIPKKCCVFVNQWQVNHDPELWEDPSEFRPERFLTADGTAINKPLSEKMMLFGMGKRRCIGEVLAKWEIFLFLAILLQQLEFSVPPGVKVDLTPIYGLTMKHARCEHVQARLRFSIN
Chain of Cytochrome P450 2D6 (Homo sapiens) (P10635 whole entry, looked up): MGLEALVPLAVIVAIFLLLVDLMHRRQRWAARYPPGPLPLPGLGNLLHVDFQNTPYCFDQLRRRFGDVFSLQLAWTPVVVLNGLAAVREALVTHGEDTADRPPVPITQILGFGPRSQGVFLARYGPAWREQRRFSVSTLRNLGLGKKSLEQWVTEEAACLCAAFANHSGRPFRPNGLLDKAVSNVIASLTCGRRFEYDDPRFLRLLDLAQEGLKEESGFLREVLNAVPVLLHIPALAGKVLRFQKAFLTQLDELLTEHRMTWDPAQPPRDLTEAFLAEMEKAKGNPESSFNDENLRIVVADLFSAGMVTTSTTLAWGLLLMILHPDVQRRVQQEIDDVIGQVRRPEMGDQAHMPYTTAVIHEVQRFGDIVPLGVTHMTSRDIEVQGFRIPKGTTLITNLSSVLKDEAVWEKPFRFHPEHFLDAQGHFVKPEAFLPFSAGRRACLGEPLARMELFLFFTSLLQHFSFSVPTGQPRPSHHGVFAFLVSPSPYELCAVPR

CN(C)CCNCCN
inactive: Potency [1] > 11.4 µM | activity change, negative = inhibition [2] 9.73% | Potency [3] | activity change, negative = inhibition [4] 16.1% | activity, negative = inhibition [5] 4.92% | Potency [6] > 46 µM | Potency [7] > 9.22 µM | Potency [8] | Potency [9] | Potency [10] | Potency [11]

C[C@H]1[C@H](O)[C@@H](C)C=CC=CC=CC=CC=CC=CC=C[C@H](O[C@@H]2O[C@@H](C)[C@H](O)[C@@H](N)[C@@H]2O)C[C@@H]2O[C@](O)(C[C@@H](O)C[C@@H](O)[C@@H](O)CC[C@@H](O)C[C@@H](O)CC(=O)O[C@H]1C)C[C@H](O)[C@H]2C(=O)O
inactive: Potency [1] > 11.4 µM | activity change, negative = inhibition [2] -7.91% | Potency [3] | activity change, negative = inhibition [4] -0.0379% | activity, negative = inhibition [5] 6.85% | Potency [6] > 46 µM | Potency [7] > 9.22 µM | Potency [8] | Potency [9] | Potency [10] | activity change, negative = inhibition [12] -24.7% [at 11.4 µM] | Potency [13] | Potency [11]

C[C@H]1C[C@@H]2[C@H]3CCC4=CC(=O)C=C[C@@]4(C)[C@]3(Cl)[C@@H](Cl)C[C@]2(C)[C@]1(O)C(=O)COP(=O)(O)O
inactive: Potency [1] > 11.4 µM | activity change, negative = inhibition [2] -4.94% | Potency [3] | activity change, negative = inhibition [4] 9.07% | activity, negative = inhibition [5] 2.85% | Potency [8] | Potency [9] | Potency [10] | Potency [13] | Potency [11]
active: Potency [6] 0.0275 µM | Potency [7] 7.37 µM

c1ccc2c(c1)-c1nc3ccccc3cc1[C@H]2N1CCOCC1
active: Potency [3] 1.26 µM | Potency [12] 2.51 µM
inactive: Potency [1] > 11.4 µM | activity change, negative = inhibition [2] -6.79% | activity change, negative = inhibition [4] -6.28% | activity, negative = inhibition [5] 7.66% | Potency [6] > 46 µM | Potency [7] > 9.22 µM | Potency [8] | Potency [9] | Potency [14]

O=[N+]([O-])c1ccc(Nc2nc3ccccc3s2)cc1
inactive: Potency [1] > 11.4 µM | activity change, negative = inhibition [2] 18.2% | Potency [3] | activity change, negative = inhibition [4] -2.36% | activity, negative = inhibition [5] 0.26% | Potency [6] > 46 µM | Potency [7] > 9.22 µM | Potency [8] | Potency [9] | Potency [14]
active: Potency [10] 1.26 µM

COc1ccc(CCCC(=O)O)c(C)c1
inactive: Potency [1] > 11.4 µM | activity change, negative = inhibition [2] 1.4% | Potency [3] | activity change, negative = inhibition [4] -4.8% | activity, negative = inhibition [5] -0.975% | Potency [6] > 46 µM | Potency [7] > 9.22 µM | Potency [8] | Potency [9] | Potency [10] | activity change, negative = inhibition [12] -0.798% [at 11.4 µM] | Potency [13] | Potency [11] | activation [15] -8.35%

Oc1cccc2ccc(SSc3ccc4cccc(O)c4n3)nc12
active: Potency [3] 3.16 µM | Potency [10] 1.58 µM | Potency [11] 3.16 µM
inactive: Potency [1] > 11.4 µM | activity change, negative = inhibition [2] 1.21% | activity change, negative = inhibition [4] -22.6% | activity, negative = inhibition [5] -15.4% | Potency [6] > 46 µM | Potency [7] > 9.22 µM | Potency [8] | Potency [9] | Potency [14]

C[C@](O)(c1ccccc1)c1nccc2ccccc12
inactive: Potency [1] > 11.4 µM | activity change, negative = inhibition [2] -0.483% | Potency [3] | activity change, negative = inhibition [4] 3.41% | activity, negative = inhibition [5] -8.29% | Potency [6] > 46 µM | Potency [7] > 9.22 µM | Potency [8] | Potency [9] | activity change, negative = inhibition [12] 49.6% [at 11.4 µM]

CN(C)C[C@H]1CCC[C@@H](CN(C)C)C1=O
inactive: Potency [1] > 11.4 µM | activity change, negative = inhibition [2] 5.24% | Potency [3] | activity change, negative = inhibition [4] -4.78% | activity, negative = inhibition [5] 3.25% | Potency [6] > 46 µM | Potency [7] > 9.22 µM | Potency [8] | Potency [9] | Potency [14]

C/C(=N/Nc1ccc2ccccc2n1)c1ccccc1O
inactive: Potency [1] > 11.4 µM | activity change, negative = inhibition [2] 5.21% | activity change, negative = inhibition [4] 2.32% | activity, negative = inhibition [5] 7.92% | Potency [6] > 46 µM | Potency [7] > 9.22 µM | Potency [8] | Potency [9] | Potency [14]
active: Potency [3] 1.58 µM | Potency [12] 3.16 µM | Potency [13] 0.794 µM

Cc1cnc2cc(Cl)ccc2c1SCC(=O)O
inactive: Potency [1] > 11.4 µM | activity change, negative = inhibition [2] -8.88% | activity change, negative = inhibition [3] -2.3% [at 2.29 µM] | activity change, negative = inhibition [4] -0.25% | activity, negative = inhibition [5] -11.6% | Potency [6] > 46 µM | Potency [7] > 9.22 µM | Potency [8] | Potency [9] | Potency [14]

CC(C)N1CCN(c2ccncc2S(=O)(=O)N2CCCCC2)CC1
inactive: Potency [1] > 11.4 µM | activity change, negative = inhibition [2] 0.726% | activity change, negative = inhibition [3] -17% [at 2.29 µM] | activity, negative = inhibition [5] -6.7% | Potency [6] > 46 µM | Potency [7] > 9.22 µM | Potency [8] | Potency [9] | Potency [14]
active: activity change, negative = inhibition [4] -81.6% | Potency [12] 3.16 µM

CC(=O)Nc1ccc2c(c1)C(=Nc1ccc(C(=O)O)cc1)c1ccccc1-2
inactive: Potency [1] > 11.4 µM | activity change, negative = inhibition [2] 2.47% | activity change, negative = inhibition [4] 27.4% | activity, negative = inhibition [5] 4.14% | Potency [6] > 46 µM | Potency [7] > 9.22 µM | Potency [8] | Potency [9] | Potency [14]
active: Potency [3] 0.316 µM
